Screening data deposited in PubChem BioAssay by The Scripps Research Institute Molecular Screening Center.
M1 antag = human M1 muscarinic receptor antagonists, primary screen, CHO-K1 cells, Fluo-8 calcium fluorescence, 1536-well; Muscarinic acetylcholine receptor M1 (Homo sapiens), P11229; CHO-K1 hM1, ACh EC80 antagonist; inhibition, % at 3 µM; hit rate 1.3% among 360,000; AID 588852, 2011;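 active = percent inhibition above its own plate's cutoff, namely the mean of that plate's compound wells plus 3 SD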;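 also: peak over basal fluorescence ratio during 140 s after agonist addition; 0% = ACh EC80 plus DMSO and 100% = DMSO alone without agonist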
Target sequence (P11229 whole entry, looked up): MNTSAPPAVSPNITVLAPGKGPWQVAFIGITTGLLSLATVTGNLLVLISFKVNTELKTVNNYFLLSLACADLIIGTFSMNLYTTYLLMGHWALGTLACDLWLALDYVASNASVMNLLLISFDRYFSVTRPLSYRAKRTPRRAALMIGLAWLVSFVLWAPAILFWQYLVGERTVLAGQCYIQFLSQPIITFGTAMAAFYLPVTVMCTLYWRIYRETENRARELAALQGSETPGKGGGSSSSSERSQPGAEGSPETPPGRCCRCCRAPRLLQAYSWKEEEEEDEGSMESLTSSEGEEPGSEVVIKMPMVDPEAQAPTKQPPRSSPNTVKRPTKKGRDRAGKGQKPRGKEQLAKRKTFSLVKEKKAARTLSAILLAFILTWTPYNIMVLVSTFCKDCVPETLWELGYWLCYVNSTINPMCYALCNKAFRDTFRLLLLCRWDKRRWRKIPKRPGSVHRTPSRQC
M1 PAM parental = nonselective calcium activators in parental CHO-K1 cells, primary screen, counter-screen for M1 PAM project, cell-based, Fluo-8 calcium fluorescence, full deck, 1536-well; ATP EC20; 0% at ATP EC20, 100% at ATP max; hit rate 0.02% among 360,000; activation, % at 3 µM;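 active = activation above the run cutoff, the mean activation of all test compounds plus 3 SD, cut at about 40% in these data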;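 also: peak over basal fluorescence ratio in a 140 s read after ATP addition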
CHO-K1 Ca ag = counter-screen for M1 agonists: effect in parental CHO-K1 cells. AID 602248, 2012. Fluo-8 calcium fluorescence; scaled to maximal ATP response, vehicle zero. hit rate 0.48% among 360,000. activation, % at 3 µM; in the data active = activation above about 15%;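 also: untransfected CHO-K1 host cells lacking M1 receptor as counterscreen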
CHO-K1 Ca antag = counter-screen for M1 antagonists: effect in parental CHO-K1 cells. ATP-induced calcium, Fluo-8 fluorescence. inhibition, % at 3 µM. hit rate 0.6% among 360,000. AID 602250;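 active = inhibition above a per-plate cutoff, the plate's mean sample inhibition plus 3 SD, cut at about 24% in these data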;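 also: 0% = DMSO plus EC80 ATP and 100% = DMSO alone without ATP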
M1 PAM = human M1 muscarinic receptor positive allosteric modulators, primary screen, CHO-K1 cells, Fluo-8 calcium fluorescence, 1536-well; AID 588819, 2011; Muscarinic acetylcholine receptor M1 (Homo sapiens), P11229; CHO-K1 hM1, ACh EC20; 0% = ACh EC20, 100% = maximal ACh; hit rate 0.088% among 360,000; activation, % at 3 µM; in the data active = activation above about 19%, passing the limit was not always enough
M1 ag = human M1 muscarinic receptor agonists, primary screen, Fluo-8 calcium fluorescence, CHO-K1 cells, HTS | hit rate 0.33% among 360,000 | CHO-K1 hM1, agonist mode; 0% DMSO, 100% acetylcholine EC100 | activation, % at 3 µM | Muscarinic acetylcholine receptor M1 (Homo sapiens), P11229;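 active = activation above the run's mean compound activation plus 3 SD, cut at about 16% in these data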;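 also: peak over basal fluorescence ratio within a 140 s kinetic read after compound addition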
Numbers without * were called inactive. Rows were chosen to be rich in hits. Some 2.3% of all compounds tested hit in one or more screens of this group.

What do the screens show for `Cc1ccc(Cc2c(-c3ccc(F)cc3)nc3cc(C)ccn23)cc1`?
M1 antag: 15.3; M1 PAM parental: -13.1; CHO-K1 Ca ag: -0.3; CHO-K1 Ca antag: 4.2; M1 PAM: -12.4; M1 ag: -7.2

How did CC(C)[N+](C)(C)CC(O)CN(c1ccccc1)c1ccccc1 (centres undefined) do in these assays?
M1 antag: 85.5*; M1 PAM parental: 6.8; CHO-K1 Ca ag: 0.0; CHO-K1 Ca antag: -4.9; M1 PAM: -28.0; M1 ag: -8.5

Results for CN(C)C(CNC(=O)c1cc(S(=O)(=O)N(C)Cc2ccccc2)ccc1Cl)c1ccco1 (centres undefined) ?
M1 antag: 31.3*; M1 PAM parental: -7.9; CHO-K1 Ca ag: 10.7; CHO-K1 Ca antag: 16.7; M1 PAM: -12.6; M1 ag: -1.0

What do the screens show for `O=C(c1ccc(-c2ccccc2)cc1)C1CCCN(Cc2ccncc2)C1` (centres undefined)?
M1 antag: 11.5; M1 PAM parental: 15.2; CHO-K1 Ca ag: 7.5; CHO-K1 Ca antag: 1.3; M1 PAM: -16.5; M1 ag: -12.8

What do the screens show for `Nc1nc(N)c2cc([N+](=O)[O-])ccc2n1`?
M1 antag: -12.4; M1 PAM parental: 21.8; CHO-K1 Ca ag: 1.0; CHO-K1 Ca antag: -20.6; M1 PAM: 5.3; M1 ag: 1.2

How did O=C(Nc1ccccc1)Nc1ccno1 do in these assays?
M1 antag: -11.4; M1 PAM parental: 0.6; CHO-K1 Ca ag: 0.9; CHO-K1 Ca antag: -1.6; M1 PAM: 2.7; M1 ag: 1.4

How did COc1ccc(-n2nnc3c(=O)n(CC(=O)N4CCCc5ccccc54)cnc32)cc1 do in these assays?
M1 antag: 0.9; M1 PAM parental: 3.0; CHO-K1 Ca ag: 0.3; CHO-K1 Ca antag: 12.3; M1 PAM: -1.6; M1 ag: -1.1

Results for CN(C(=O)c1ccccc1OCc1ccc(Cl)cc1)c1ccccc1 ?
M1 antag: 74.9*; M1 PAM parental: 16.0; CHO-K1 Ca ag: -0.1; CHO-K1 Ca antag: 1.2; M1 PAM: -22.8; M1 ag: -6.2

How did COc1ccc(NS(=O)(=O)c2cc3c(cc2C)N(C)CCO3)cc1 do in these assays?
M1 antag: 31.7*; M1 PAM parental: -4.8; CHO-K1 Ca ag: 6.7; CHO-K1 Ca antag: 9.4; M1 PAM: -13.9; M1 ag: 1.0

How did CCc1nc(SCC(=O)NCCc2ccccc2)c2oc3ccccc3c2n1 do in these assays?
M1 antag: -1.7; M1 PAM parental: 24.7; CHO-K1 Ca ag: 0.7; CHO-K1 Ca antag: -11.8; M1 PAM: 0.0; M1 ag: -3.5

How did C=CCN(C(=O)CNC(=O)c1ccco1)C(C(=O)NC1CCCCC1)c1ccc(OC)cc1 (centres undefined) do in these assays?
M1 antag: 14.6; M1 PAM parental: 9.4; CHO-K1 Ca ag: 0.4; CHO-K1 Ca antag: -5.6; M1 PAM: -6.8; M1 ag: -3.3

How did Cc1ccc2c(c1)C(=O)N1[C@H]3c4ccccc4OC[C@@H]3[C@H](c3ccccc3)[C@]1(C)C(=O)N2 do in these assays?
M1 antag: 64.8*; M1 PAM parental: 9.5; CHO-K1 Ca ag: -0.5; CHO-K1 Ca antag: -5.3; M1 PAM: -30.3; M1 ag: -7.9

Results for CCc1ccc(C(O)c2ncc(-c3cccc4ccccc34)[nH]2)cc1 (centres undefined) ?
M1 antag: 4.3; M1 PAM parental: -14.7; CHO-K1 Ca ag: 0.2; CHO-K1 Ca antag: 17.6; M1 PAM: 11.4; M1 ag: 10.1

Results for O=[N+]([O-])c1ccc(Oc2c(F)c(F)nc(N3CCCC3)c2F)cc1 ?
M1 antag: 27.8*; M1 PAM parental: -5.1; CHO-K1 Ca ag: 11.1; CHO-K1 Ca antag: 13.3; M1 PAM: -12.5; M1 ag: -4.8

Results for O=C(Nc1ccccc1Cl)C1CCCN(S(=O)(=O)c2ccc(-n3cnnn3)cc2)C1 (centres undefined) ?
M1 antag: -3.8; M1 PAM parental: 5.9; CHO-K1 Ca ag: 2.1; CHO-K1 Ca antag: -12.9; M1 PAM: -0.8; M1 ag: -3.2

How did Cc1ccc(S(=O)(=O)ON=C2CCN(S(=O)(=O)c3ccccc3)CC2)cc1 do in these assays?
M1 antag: -7.4; M1 PAM parental: 7.2; CHO-K1 Ca ag: 0.5; CHO-K1 Ca antag: -16.9; M1 PAM: 7.7; M1 ag: 0.3

Results for O=C1c2cccc3c(O)ccc(c23)C(=O)N1c1ccc(Cl)cc1 ?
M1 antag: 44.8*; M1 PAM parental: -19.8; CHO-K1 Ca ag: 18.4*; CHO-K1 Ca antag: 6.8; M1 PAM: -30.1; M1 ag: 77.5*

Results for O=C(NC1CCCCC1)C(c1ccccn1)N(C(=O)c1csnn1)C1CCCCC1 (centres undefined) ?
M1 antag: 5.2; M1 PAM parental: -9.8; CHO-K1 Ca ag: -0.5; CHO-K1 Ca antag: 19.6; M1 PAM: 2.0; M1 ag: -4.2

Results for CCN(CC)CC#CCC(O)(c1ccccc1)C1CCCC1 (centres undefined) ?
M1 antag: 102.2*; M1 PAM parental: 10.1; CHO-K1 Ca ag: 0.9; CHO-K1 Ca antag: -11.3; M1 PAM: -35.3; M1 ag: -12.7

What do the screens show for `O=C(NCC(c1ccco1)N1CCc2ccccc21)C(=O)Nc1ccccc1` (centres undefined)?
M1 antag: -6.0; M1 PAM parental: -18.6; CHO-K1 Ca ag: -0.3; CHO-K1 Ca antag: 24.5*; M1 PAM: 1.6; M1 ag: -3.0

Results for CCN(CC)CCNC(=O)c1ccc(NC(=O)c2cccc(S(=O)(=O)N(C)C3CCCCC3)c2)cc1 ?
M1 antag: 99.8*; M1 PAM parental: 10.5; CHO-K1 Ca ag: 0.3; CHO-K1 Ca antag: -15.2; M1 PAM: -29.7; M1 ag: -8.5

Results for COCC(C)NS(=O)(=O)c1ccc(C(=O)NC(Cc2ccccc2)c2ccccc2)cc1 (centres undefined) ?
M1 antag: -19.9; M1 PAM parental: -1.4; CHO-K1 Ca ag: 2.0; CHO-K1 Ca antag: -18.7; M1 PAM: 10.1; M1 ag: -1.8

How did O=C(CCC1CCCCC1)Nc1nncs1 do in these assays?
M1 antag: -3.9; M1 PAM parental: -14.7; CHO-K1 Ca ag: 0.1; CHO-K1 Ca antag: 4.6; M1 PAM: 9.9; M1 ag: -3.6

How did O=C(Nc1cccc(S(=O)(=O)N2CCOCC2)c1)C1COc2ccccc2O1 (centres undefined) do in these assays?
M1 antag: 11.9; M1 PAM parental: -6.5; CHO-K1 Ca ag: 5.3; CHO-K1 Ca antag: -2.3; M1 PAM: -6.6; M1 ag: -1.3

How did O=C1N[C@@H](c2ccccc2)COC(=O)[C@@H](Cc2ccc(F)cc2)CC/C=C/C[C@H]1CC(=O)N(CCO)Cc1ccccc1 do in these assays?
M1 antag: 28.1*; M1 PAM parental: -3.3; CHO-K1 Ca ag: 7.5; CHO-K1 Ca antag: 11.3; M1 PAM: -10.1; M1 ag: 2.3

Results for COCCCNc1nc(CC(C)C)nc2c1nnn2Cc1ccccc1 ?
M1 antag: -9.5; M1 PAM parental: -4.6; CHO-K1 Ca ag: 0.2; CHO-K1 Ca antag: 2.0; M1 PAM: 0.5; M1 ag: -1.4
